SMARCA2 activ: increases SMARCA2 function in MMTV reporter cells; AID 652017; MG213 cells, MMTV-luciferase reporter, dexamethasone, overnight; activation, % at 9.1 µM; hit rate 1% among 370,000; in the data active = activation above about 7.8%;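 also: 0% = vehicle wells and 100% = reference activator wells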
KLK7 zymogen act: activates the human kallikrein-7 zymogen | P49862 | purified proKLK7, EDANS-DABCYL substrate fluorescence; 100% is mature enzyme control, 0% vehicle | activation, % at 7 µM | hit rate 0.9% among 370,000 | AID 652039;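 active = activation above the mean of all tested compounds plus 3 SD, computed per campaign excluding outliers beyond control limits, cut at about 13% in these data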
Target sequence (P49862 whole entry, looked up): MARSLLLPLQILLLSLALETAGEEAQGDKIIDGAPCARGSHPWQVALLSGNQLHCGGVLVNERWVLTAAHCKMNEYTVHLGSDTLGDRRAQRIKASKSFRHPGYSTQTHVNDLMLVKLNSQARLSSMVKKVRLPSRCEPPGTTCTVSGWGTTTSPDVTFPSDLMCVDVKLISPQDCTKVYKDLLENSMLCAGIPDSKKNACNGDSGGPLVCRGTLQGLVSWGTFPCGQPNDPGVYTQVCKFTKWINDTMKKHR
FXN GAA850 act: frataxin GAA850 promoter activation; HEK293 lucGAA850 FXN promoter luciferase reporter, 24 h; percent of 10 µM SAHA response; activation, % at 6 µM; hit rate 0.56% among 360,000;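 active = activation above the average of all compounds screened plus 3 SD, cutoff fixed separately per campaign, cut at about 7.5% in these data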;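 also: 0% = DMSO wells and 100% = 10 µM SAHA wells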
FAS-TE inh: FAS thioesterase (human) inhibition | recombinant FAS-TE, OMFH fluorogenic substrate, fluorescence endpoint | AID 602261 | hit rate 0.67% among 360,000 | P49327 | inhibition, % at 15 µM;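 active = compounds whose normalised, plate-corrected inhibition of enzyme fluorescence in the single-dose primary screen is 50% or more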;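 also: 0% = DMSO with enzyme and 100% = substrate without enzyme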
proKLK7 act conf: confirmation of human kallikrein-7 zymogen activators; shares compounds with KLK7 zymogen act; AID 686949; activation, % at 7 µM; purified proKLK7, EDANS-DABCYL substrate fluorescence; scaled: vehicle 0, mature enzyme 100; hit rate 68% among 3,200;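 active = activation, as change over the incubation, above the mean of all tested compounds plus 3 SD, cut at about 13% in these data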
EDANS interfere: fluorescence interference counter-screen for KLK7 activators; shares compounds with KLK7 zymogen act; EDANS-DABCYL substrate fluorescence interference, no enzyme, 4 h; solvent 0%, active enzyme control 100%; activation, % at 7 µM; hit rate 80% among 3,200; AID 686952;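 active = activation above the all-compound mean plus 3 SD, ignoring values outside control-based bounds, cut at about 4.8% in these data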;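 also: value is the 4 h activation minus the activation read at time zero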
* = called active by the depositor; . = not tested or not shown. Shown are actives, neighbours in structure and some others; about 2.9% of the full set was active somewhere.

SMILES | SMARCA2 activ | KLK7 zymogen act | FXN GAA850 act | FAS-TE inh | proKLK7 act conf | EDANS interfere
Cc1ccc(-c2nc3ccccc3c(=O)o2)cc1 | 2.6 | 0.2 | 5.3 | 10.5 | . | .
CC(C)NC[C@H](O)c1ccc(O)c(O)c1 | 0.4 | 47.3* | 3.9 | -4.5 | 49.0* | 51.0*
O=C(O)c1ccc(N/N=C/C2=Cc3ccccc3OC2)cc1 | 0.5 | 14.5* | 5.8 | 10.8 | 4.3 | 11.0*
CC(=O)Cc1nsc(Nc2ccc3c(c2)OCCO3)n1 | 5.7 | -0.7 | 2.5 | -3.9 | . | .
N#CCc1c(C#N)c(N)nc(N2CCOCC2)c1C#N | 1.3 | -57.5 | -0.2 | -0.3 | . | .
Cc1ccc2c(=O)n3c(nc2c1)C(Cc1ccccc1)NC(=O)c1cc(Cl)ccc1-3 (centres undefined) | -1.8 | -1.3 | . | . | . | .
CC(C)C(=O)Nc1ccc(-c2nc3ncccc3o2)cc1 | 2.7 | 14.4* | 3.9 | -7.1 | 7.5 | 6.6*
Oc1ccccc1-c1nc(NCc2ccco2)c2ccccc2n1 | 2.3 | 12.7* | 6.1 | 24.1 | 1.9 | 13.0*
CCNc1cc2oc(=O)c(CN3CCOCC3)c(C)c2cc1C | -0.8 | 43.5* | -2.0 | -22.5 | 69.4* | 78.3*
COc1ccc(O)c(C(=O)c2cnn(C(=O)c3cc(C)oc3C)c2)c1 | 2.4 | 40.3* | -0.3 | 5.9 | 174.3* | 143.8*
COc1ccc(NC2=C(c3ccc(OC)cc3)C(=O)c3ccccc32)cc1 | -3.4 | 0.2 | -0.2 | 1.7 | . | .
COc1ccc2nc(NC(=O)c3cccs3)sc2c1 | 0.1 | 25.5* | 3.6 | -9.1 | 1.6 | 1.3
Cc1ccsc1C(=O)N1CCCCCC1(C)C(=O)NCC(C)C (centres undefined) | 0.3 | 0.2 | -1.3 | -2.4 | . | .
CC(C)c1ccc([C@@H]2O[C@H](CCc3ccccc3)Cc3[nH][nH]c(=O)c32)cc1 | 5.7 | -0.8 | . | -53.6 | . | .
CCN(CC)C(=O)CN1C(=O)C2(NC(=O)c3ccccc3N2)c2ccccc21 (centres undefined) | -2.1 | 4.6 | -3.4 | -6.3 | . | .
Nc1ncnc2c1ncn2[C@@H]1O[C@H](CNCc2cn(CC(=O)NC3CC3)c3ccccc23)[C@@H](O)[C@H]1O | -2.2 | -0.7 | 1.4 | -7.0 | . | .
COc1ccc(OC)c(C(c2c(C)[nH][nH]c2=O)c2c(C)[nH][nH]c2=O)c1 | -2.9 | 12.9* | 0.9 | -2.4 | 20.5* | 20.0*
CCOc1c2ccc(C(=O)NCc3ccco3)cc2nn1CCOC | 2.0 | 18.1* | -1.5 | -10.2 | 23.7* | 29.4*
Cc1ccc(-c2csc3nc[nH]c(=O)c23)c(C)c1 | -1.4 | 0.0 | -1.3 | -2.8 | . | .
Cc1ccc(C(=O)Nc2cnc3ccccc3c2)cc1 | -6.2 | 0.4 | -9.4 | -9.7 | . | .
O=C(CNC(=O)c1ccccc1F)NCCCN1CCCC1=O | -1.4 | -0.5 | 0.6 | -10.6 | . | .
O=C(Nc1nc2nccc(-c3ccccc3)n2n1)C(Cl)(Cl)Cl | 2.5 | 39.3* | 3.9 | -11.7 | 46.7* | 45.8*
CCN1CCN(c2cc3c(cc2F)c(=O)c(S(=O)(=O)c2ccccc2)cn3C)CC1 | 0.6 | 12.6* | 0.4 | -8.9 | 2.7 | 2.6
Cc1ccc(Nc2ncccc2C(=O)O)cc1C | 2.7 | 0.2 | 0.7 | -3.4 | . | .
Cc1c(-c2cccc(NC(=O)c3cccs3)c2)nc2ncccn12 | -0.8 | 61.9* | 2.0 | -4.2 | 47.1* | 62.2*
SMILES | SMARCA2 activ | KLK7 zymogen act | FXN GAA850 act | FAS-TE inh | proKLK7 act conf | EDANS interfere
COC(=O)/C(C#N)=C/c1c(N2CCN(Cc3ccc4c(c3)OCO4)CC2)nc2c(C)cccn2c1=O | 3.8 | 0.2 | -0.1 | -6.1 | . | .
Cc1cccn2c(=O)c3cc(C(=O)NC4CCCC4)c(=N)n(C4CCCC4)c3nc12 | 0.7 | -10.4 | 0.1 | -4.9 | . | .
CN(C(=O)C1CCOC1)c1nnc(-c2ccccn2)s1 (centres undefined) | 1.9 | 40.5* | -1.2 | -5.2 | 49.8* | 47.6*
Cc1cc(-c2nc3ncccc3o2)ccc1N | 4.4 | 40.2* | 1.3 | -5.2 | 66.9* | 67.3*
Cc1ccccc1CSCCNC(=O)COc1ccc(Cl)cc1 | -2.5 | 0.1 | -1.4 | 26.2 | . | .
CSCC[C@H](NC(=O)COc1cc2c(c3oc(=O)c(C)c(C)c13)CCC(C)(C)O2)C(=O)O | 0.3 | 57.1* | -0.1 | 15.9 | 67.3* | 72.8*
CC(C)CN1C(=O)c2ccc(NC(=O)c3cccs3)cc2C1=O | -1.1 | 12.9* | 3.7 | 2.6 | -15.5 | -13.5

High-throughput results deposited in PubChem by several laboratories.
